Compound activity (PubChem)
TDP1 inh: blocks human tyrosyl-DNA phosphodiesterase 1; recombinant TDP1, AlphaScreen DNA substrate cleavage; Q9NUW8; Potency, µM (series often up to 130 µM), inactives show at the highest dose activity change, negative = inhibition, usual class: inhibitors; AID 485290; actives 0.28% (n = 350,000); also: potency is read from the fitted curve at half-maximal effect; % is scaled to controls: 0 for no effect and ±100 for the full control effect; nearly all actives have a fitted effect of over 40% in size
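Steps: enzyme plus compound, 15 min RT; add biotin/phosphotyrosine-FITC oligonucleotide (15 nM final), react 5 min; add donor/acceptor beads (10 ug/ml final), 10 min; read AlphaScreen. Tdp1 at 1 nM final.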
CtBP-E1A blk: inhibitors of CtBP/E1A interaction; AlphaScreen GST-E1A/His-CtBP binding, 1536-well; active compounds read low; activity change, % (test concentration not listed); actives 0.49% (n = 340,000); in the data active = activity change below about -65%; inconclusive = mostly about -30% to -63%; also: % is scaled to controls: 0 for no effect and ±100 for the full control effect
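Protein mix (5X: 125 nM each GST-E1A, His-CtBP) was incubated with pinned compound 2 h at 37 deg C in dark, in 50 mM Tris pH 8.0 buffer with 300 mM NaCl. Glutathione donor and nickel acceptor beads followed; AlphaScreen signal read after 1 h.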
HP1b binding inh: inhibitors of HP1-beta chromodomain binding to methylated histone tails; AlphaScreen HP1-beta / biotin-H3K9me3 peptide binding; Potency, µM (top dose mostly 114 µM), for the others: at the highest dose activity change, negative = inhibition, usual class: inhibitors; actives 0.56% (n = 390,000); P83916; also: potency is read from the fitted curve at half-maximal effect; nearly all actives have a fitted effect of over 70% in size
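Compound inhibition of the preformed complex between 50 nM HP1-beta and 50 nM biotinylated H3K9me3 peptide was read by AlphaScreen. Buffer was PBS pH 7.4 with 0.01% Tween-20. Incubations ran 30 min at room temperature, with 10 ug/mL donor/acceptor beads.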
JMJD2A Tudor inh: JMJD2A Tudor domain (human) inhibition | AID 504339 | actives 4.4% (n = 390,000) | O75164 | Potency, µM (top dose mostly 114 µM), for the others: at the highest dose activity change, negative = inhibition, usual class: inhibitors | AlphaScreen JMJD2A-Tudor / H3K4me3 peptide binding; also: potency is read from the fitted curve at half-maximal effect; % is scaled to controls: 0 for no effect and ±100 for the full control effect; nearly all actives have a fitted effect of over 50% in size
BAZ2B inh: inhibitors of human BAZ2B bromodomain. Q9UIF8. AlphaScreen BAZ2B-H3K14Ac peptide displacement. Potency, µM (doses to about 114 µM), without a hit: top-dose activity change, negative = inhibition, hits mostly inhibitors. actives 4.4% (n = 360,000). AID 504333; also: potency is read from the fitted curve at half-maximal effect; % is scaled to controls: 0 for no effect and ±100 for the full control effect; nearly all actives have a fitted effect of over 60% in size
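AlphaScreen displacement of biotin-H3(5-23)K14Ac peptide (50 nM final) from BAZ2B (50 nM final) in PBS pH 7.4, 0.01% Tween-20; complex preformed 30 min RT, then compounds (top 110 uM) 30 min RT, beads 20 min dark.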
Six1-Eya2 blk: Six1/Eya2 interaction inhibition; AlphaScreen GST-Six1/His-Eya2 binding, biochemical; active compounds read low; activity change, % (test concentration not listed); actives 0.56% (n = 360,000); AID 651725; in the data active = activity change below about -65%; inconclusive = mostly about -30% to -63%; also: % is scaled to controls: 0 for no effect and ±100 for the full control effect
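GST-Six1 + His-Eya2 (5X stock: 250/500 nM); Tris pH 8.0, 300 mM NaCl, 0.05% BSA, 0.02% Tween 20; GSH donor/Ni acceptor beads; 1 h 37 °C dark; AlphaScreen readout.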
The depositor's hits bear a star; ? = inconclusive; nt = no result shown; [ ] = dose if it differs, or a comment. This is a sample that favours compounds with a hit; in the whole collection about 5.3% have one here. Unless noted, calls follow the shape of the dose curve; as a rule, active = well fitted inhibition curve with a large enough effect; inconclusive = small, poorly fitted or top-dose-only effect; inactive = no such curve, though single readings can be large or run the other way.

SMILES	TDP1 inh	CtBP-E1A blk	HP1b binding inh	JMJD2A Tudor inh	BAZ2B inh	Six1-Eya2 blk
COc1ccc(OC)c(-n2c(-c3ccc(C)cc3)n[nH]c2=S)c1	-3%	7	15%	?	6%	5
COc1cccc(C2c3c(ncn(Cc4cccs4)c3=N)Oc3ccc4ccccc4c32)c1 (stereo unspecified)	5%	nt	nt	?	nt	nt
O=C(Cc1cccs1)N1CCN(c2ccc(F)cc2)CC1	2%	-2	25%	-1%	4%	-2
COc1ccc(/C=C2/SC(=S)N(c3ccc(S(=O)(=O)Nc4nccs4)cc3)C2=O)cc1	nt	-30	20µM*	16µM*	?	-21
COc1cc(OC)c2ccc(=O)oc2c1C(CC(=O)N1CCCC1)c1ccc2c(c1)OCO2 (stereo unspecified)	nt	2	-35%	?	-24%	-11
COc1cc(NC(=O)Cc2c(C(=O)O)c(C)cn2C)cc(OC)c1	2%	nt	-7%	-27%	?	nt
CC1(C)Oc2ccc3ccc(=O)oc3c2-c2cnoc21	7%	0	16%	?	50µM*	22
COc1ccc(CCNC(=O)c2cc(=O)[nH]c3ccc(S(=O)(=O)N4CCCCC4C)cc23)cc1OC (stereo unspecified)	3%	nt	21%	-25%	-19%	nt
COCCN1C(=O)C(O)=C(C(C)=O)C1c1ccc(F)cc1 (stereo unspecified)	?	5	1%	40µM*	79µM*	-2
CCOC(=O)Cc1cc(=O)n2[nH]c(C)cc2n1	-2%	0	11%	16µM*	?	3
Cc1ccnc(NC(=O)C2CC(=O)N(c3ccc4c(c3)OCCO4)C2)c1 (stereo unspecified)	3%	-15	14%	-14%	79µM*	-12
CCN(C(=O)c1cc2c(s1)-c1c(C)cccc1OC2)c1ccccc1F	nt	nt	210%	189%	134%	nt
CCN(CC(=O)Nc1cccc(OC)c1)CC(=O)Nc1cccc2ccccc12	-1%[56.1 µM]	1	36%	-16%	-20%	-6
Cc1onc(-c2ccccc2)c1C(=O)N/N=C/c1c[nH]c2ccccc12	-3%	6	45µM*	?	?	-2
Clc1ccc(/C=N/N2CCN(Cc3ccccc3Cl)CC2)cc1	7%	-25	-10%	45µM*	35µM*	?
O=C(COc1ccc2ccccc2c1)NCC(=O)N/N=C/c1ccco1	-6%	2	6%	-2%	-31%	0
COc1cccc(Nc2nc(Nc3ccc(Cl)c(C(=O)O)c3)nc(C)c2[N+](=O)[O-])c1	nt	-20	-5%	?	50µM*	-23
CCN1CCN(CCCOc2ccc(Cl)cc2Br)CC1	5%	nt	?	22µM*	20µM*	1
CCOC(=O)c1ccc(NC(=O)c2c(N3CCCC3=O)c3cc(OC)ccc3n2C)cc1	3%	nt	24%	-18%	-17%	nt
COc1cccc(OCC(O)CN2CCN(C)CC2)c1 (stereo unspecified)	nt	4	?	1µM*	50µM*	14
O=C(O)c1cccc(NC(=S)N/N=C/c2ccccc2OCc2ccc(Br)cc2)c1	3%	-4	?	50µM*	50µM*	-2
COc1cc(C2SC[C@H]3C(=O)N(c4ccccc4)C(=O)N23)cc(OC)c1OC (stereo partly specified)	-4%	nt	32%	-13%	-4%	nt
C#CCOCCOCCOCCNc1nc(N2CCN(C(=O)CCCCCCCCCCNC(=O)[C@@H](CCSC)n3cc(CCO)nn3)CC2)nc(N2CCN(C(=O)CCCCCCCCCCNC(=O)[C@H]([C@@H](C)CC)n3cc(CCCCCN)nn3)CC2)n1	13%	-5	?	56µM*	?	-5
Cc1cc(OCC(=O)Nc2cc(-c3nn4c(C)nnc4s3)ccc2C)ccc1Cl	5%	5	18%	56µM*	12%	20
CCC(=O)NC(/C=C/c1ccccc1)c1cc([N+](=O)[O-])c2cccnc2c1O (stereo unspecified)	11%	nt	nt	nt	4.5µM*	nt
SMILES	TDP1 inh	CtBP-E1A blk	HP1b binding inh	JMJD2A Tudor inh	BAZ2B inh	Six1-Eya2 blk
O=C1/C(=C/c2ccncc2)SC(=S)N1N1CCOCC1	nt	-2	-14%	-21%	-33%	0
Cc1cc(=O)[nH]c(N/N=C/c2ccc(-c3ccc([N+](=O)[O-])cc3)o2)n1	0%	-74*	46%	-17%	-2%	-71*
COc1ccc(Cc2nnc(N/N=C/c3ccc(O)cc3)[nH]c2=O)cc1OC	11%	-91*	19%	25µM*	7.1µM*	-82*
COCCn1nnnc1C(c1cc2cc(OC)c(OC)cc2[nH]c1=O)N1CCN(c2ccc(O)cc2)CC1 (stereo unspecified)	?	-9	?	56µM*	28µM*	-18
C#CCOCCOCCOCCNc1nc(N2CCN(C(=O)[C@H](CCCCN)n3cc([C@@H](N)[C@H](C)CC)nn3)CC2)nc(N2CCN(C(=O)[C@H](CCCCN)n3cc([C@@H](N)CC(N)=O)nn3)CC2)n1	2%	-5	78%	-26%	nt	-11
COc1cccc(-c2coc3cc4oc(=O)c(CCC(=O)O)c(C)c4cc23)c1	nt	-67*	12%	-8%	4%	-77*
C#CCOCCOCCOCCNc1nc(N2CCN(C(=O)CCCCCCCCCCNC(=O)[C@@H](CCSC)n3cc(CCO)nn3)CC2)nc(N2CCN(C(=O)CCCCCCCCCCNC(=O)[C@H]([C@@H](C)CC)n3cc(CCCCN=C(N)N)nn3)CC2)n1	13%	-11	?	40µM*	50µM*	-13
O=[N+]([O-])c1ccccc1C(O)Cc1ccccn1 (stereo unspecified)	nt	3	5%	-6%	nt	5
COc1ccc(CCCc2nnc(SCC(=O)Nc3ccc(F)cc3)o2)cc1C	nt	nt	26%	-12%	3%	nt
COc1ccc(CNc2ccc(N3CCN(C(C)=O)CC3)cc2)cc1OC	nt	nt	30%	-17%	nt	nt
C/C(=N\NC(=O)c1cc(-c2cccs2)nc2ccccc12)c1ccccn1	8%	-86*	32%	28µM*	5.6µM*	-82*
COc1ccc(N2CCN(C(=S)Nc3ccccc3OC)CC2)cc1	nt	-11	-10%	-22%	-10%	-27
N#Cc1nc(-c2ccc(Cl)cc2)oc1N1CCCCC1	10%	-16	-60%	?	40µM*	-12
O=C(Nc1ccc(S(=O)(=O)NCc2ccco2)cc1)c1ccc(F)cc1	56µM*	0	-8%	-24%	?	-15
CCOC(=O)C1CCCN(C(=O)c2ccc(Cl)cc2)C1 (stereo unspecified)	-5%	7	52%	-4%	-10%	-1
COc1ccc(Cc2n[nH]c(=S)n2Cc2ccccc2)cc1Cl	-6%	-2	-18%	56µM*	?	-3
C=C(C)C(=O)/C=C/c1ccc(Br)cc1	6%	nt	nt	nt	nt	nt
CC1CCC2C(=O)OC(CN3C(=O)c4ccccc4C3=O)CN2C1c1ccc(Br)cc1 (stereo unspecified)	8%[21 µM]	nt	nt	nt	nt	nt
Cc1ccc2nc(-c3ccc(NS(=O)(=O)c4ccccc4)cc3)sc2c1	4%	-1	35%	2%	2%	-11
CCCNC(=O)CN1C(=O)COc2ccc(S(=O)(=O)N3CCC(C)CC3)cc21	-6%	nt	34%	8%	3%	nt
Cc1ccc(NC(=O)Cn2ccn(Cc3ccc(Cl)cc3)c(=O)c2=O)cc1C	8%	nt	35%	1%	5%	nt
NC(=O)C1CCN(Cc2ccc(OCc3ccccc3)cc2)CC1	nt	-2	?	3.5µM*	56µM*	-15
